Measurements taken from PubChem BioAssay (NCI).
This is part of a sample that, as a whole, favours compounds with a hit. Of some 79,000 tested, about 15% had one in any assay. Activity calls are given as the source filed them. Cut-off read from the data, not from the text of the source: active = growth inhibition above about 70%; inactive = the rest.

Key:
[1] = NCI Yeast Anticancer Drug Screen. Data for the wt2 strain (AID 169);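 note: 0% = growth of vehicle-treated yeast cultures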; conditions: S. cerevisiae wt2 strain growth inhibition, active compounds read high
Procedure, shortened: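 Inhibition of yeast growth was determined after compound treatment, normalised to controls receiving only vehicle.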

[2] = NCI Yeast Anticancer Drug Screen. Data for the mlh1 strain (AID 171);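 note: 0% = growth of vehicle-treated control cultures of the same strain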; conditions: S. cerevisiae mlh1 strain growth inhibition, active compounds read high
Procedure, shortened: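 Vehicle-normalised growth inhibition of a repair- or checkpoint-altered yeast strain following compound treatment.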

[3] = NCI Yeast Anticancer Drug Screen. Data for the sgs1 strain (AID 173);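 note: 0% = growth of vehicle-only control cultures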; conditions: S. cerevisiae sgs1 mutant, active compounds read high
Procedure, shortened: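 Screen format: yeast with repair or checkpoint alterations, compound exposure, growth read relative to vehicle.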

[4] = NCI Yeast Anticancer Drug Screen. Data for the mlh1 rad18 strain (AID 175); conditions: S. cerevisiae mlh1 rad18 strain growth inhibition, active compounds read high
Procedure, shortened: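 Vehicle-treated cultures served as the reference for growth inhibition in a yeast strain carrying DNA damage repair alterations exposed to each compound.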

[5] = NCI Yeast Anticancer Drug Screen. Data for the rad18 strain (AID 177); conditions: S. cerevisiae rad18 mutant growth inhibition, active compounds read high
Procedure, shortened: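 Test articles were incubated with altered yeast defective in DNA damage repair. Results are given as inhibition of growth versus vehicle.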

[6] = NCI Yeast Anticancer Drug Screen. Data for the rad52 strain (AID 147);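 note: 0% = growth of vehicle-treated control cultures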; conditions: S. cerevisiae rad52 mutant growth inhibition, active compounds read high
Procedure, shortened: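 Vehicle-treated cultures served as the reference for growth inhibition of compound-exposed yeast bearing a DNA repair mutation.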

[7] = NCI Yeast Anticancer Drug Screen. Data for the wt1 strain (AID 149);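 note: 0% = growth of vehicle-treated wt1 cultures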; conditions: S. cerevisiae wt1 strain (SPY 50644) growth inhibition, active compounds read high
Procedure, shortened: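 Vehicle-normalised growth inhibition; strain wt1; compound exposure.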

[8] = NCI Yeast Anticancer Drug Screen. Data for the rad50EPP+ strain (AID 151);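 note: 0% = growth of vehicle-treated control cultures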; conditions: S. cerevisiae rad50 mutant strain, active compounds read high
Procedure, shortened: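 In this screen, rad50EPP+ yeast were exposed to compounds. Growth inhibition was scored against vehicle-treated controls.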

[9] = NCI Yeast Anticancer Drug Screen. Data for the mgt1 strain (AID 153); conditions: S. cerevisiae mgt1 mutant growth inhibition, active compounds read high
Procedure, shortened: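 mgt1 strain exposed; growth vs vehicle control recorded as inhibition.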

[10] = NCI Yeast Anticancer Drug Screen. Data for the rad50 strain (AID 155);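 note: 0% = growth of vehicle-only cultures of the same strain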; conditions: S. cerevisiae rad50 strain growth inhibition, active compounds read high
Procedure, shortened: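 A DNA repair-deficient yeast mutant serves as the test organism; compound-induced growth inhibition is calculated against vehicle-treated cells.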

[11] = NCI Yeast Anticancer Drug Screen. Data for the mec2-1 strain (AID 157); conditions: S. cerevisiae mec2-1 strain, active compounds read high
Procedure, shortened: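 Vehicle-treated cultures served as reference for growth inhibition of compound-exposed mec2-1 yeast.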

[12] = NCI Yeast Anticancer Drug Screen. Data for the rad14 strain (AID 159);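 note: 0% = growth of vehicle-treated control cultures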; conditions: S. cerevisiae rad14 strain growth inhibition, active compounds read high
Procedure, shortened: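 Vehicle-treated cultures served as the baseline for growth inhibition of a DNA repair-mutant yeast strain exposed to each compound.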

[13] = NCI Yeast Anticancer Drug Screen. Data for the sgs1 mgt1 strain (AID 161);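 note: 0% = growth of cultures given vehicle only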; conditions: S. cerevisiae sgs1 mgt1 strain, active compounds read high
Procedure, shortened: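 Test agents were incubated with a DNA-repair-mutant yeast strain. Growth was then read and compared against vehicle-treated controls.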

[14] = NCI Yeast Anticancer Drug Screen. Data for the CLN2oe strain (AID 163);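 note: 0% = growth of vehicle-only control cultures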; conditions: S. cerevisiae CLN2oe strain, active compounds read high
Procedure, shortened: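 Inhibition relative to vehicle-treated yeast is reported. Cells: strain with genetic alteration in cell-cycle control, grown with compound.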

[15] = NCI Yeast Anticancer Drug Screen. Data for the cln2 rad14 strain (AID 165);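 note: 0% = growth equal to vehicle treated cultures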; conditions: S. cerevisiae cln2 rad14 strain, active compounds read high
Procedure, shortened: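 Each compound was tested on cln2 rad14 yeast. Inhibition of growth was calculated against vehicle-exposed controls.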

[16] = NCI Yeast Anticancer Drug Screen. Data for the bub3 strain (AID 167); conditions: S. cerevisiae bub3 mutant strain, active compounds read high
Procedure, shortened: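 Inhibition values come from growth of compound-treated mutant yeast normalised to vehicle-treated controls.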

[17] = at 5.0 µM (retest, dose inferred, filed as 0.5)
[18] = at 50.0 µM (retest, dose inferred, filed as 5.0)

Measured: growth inhibition

Cc1nc(-[n+]2nc(-c3ccncc3)nn2-c2ccccc2)sc1C
inactive: [1]; at 1.2 µM -2% | [1]; at 3.7 µM 2% | [1]; at 11.0 µM 18% | [1]; at 33.0 µM 50% | [2]; at 1.2 µM -2% | [2]; at 3.7 µM -5% | [2]; at 11.0 µM 7% | [2]; at 33.0 µM 58% | [3]; at 1.2 µM -2% | [3]; at 3.7 µM 7% | [3]; at 11.0 µM 45% | [3]; at 33.0 µM 69% | [4]; [17] 3% | [4]; [18] 48% | [5]; at 1.2 µM 1% | [5]; at 3.7 µM 3% | [5]; at 11.0 µM 7% | [5]; at 33.0 µM 46% | [5]; at 100.0 µM 45%
active: [1]; at 100.0 µM 72% | [2]; at 100.0 µM 72% | [3]; at 100.0 µM 77% | [4]; at 50.0 µM 76.2%

c1ccc(-c2nc3cccnc3s2)cc1
inactive: [6]; at 1.2 µM 1% | [6]; at 3.7 µM 1% | [6]; at 11.0 µM 6% | [6]; at 33.0 µM 14% | [6]; at 100.0 µM 16% | [7]; at 1.2 µM -2% | [7]; at 3.7 µM -4% | [7]; at 11.0 µM -2% | [7]; at 33.0 µM -2% | [7]; at 100.0 µM 0% | [8]; at 1.2 µM 3% | [8]; at 3.7 µM 7% | [8]; at 11.0 µM 8% | [8]; at 33.0 µM 19% | [8]; at 100.0 µM 24% | [9]; at 1.2 µM 1% | [9]; at 3.7 µM -2% | [9]; at 11.0 µM -1% | [9]; at 33.0 µM -10% | [9]; at 100.0 µM -11% | [10]; at 1.2 µM 2% | [10]; at 3.7 µM 9% | [10]; [17] 5% | [10]; at 11.0 µM 5% | [10]; at 33.0 µM 9% | [10]; [18] 56% | [10]; at 100.0 µM 33% | [11]; at 1.2 µM -2% | [11]; at 3.7 µM -1% | [11]; [17] 5% | [11]; at 11.0 µM -3% | [11]; at 33.0 µM -12% | [11]; [18] 20% | [11]; at 50.0 µM 9.5% | [11]; at 100.0 µM 20% | [12]; at 1.2 µM -3% | [12]; at 3.7 µM 0% | [12]; at 11.0 µM -2% | [12]; at 33.0 µM 1% | [12]; at 100.0 µM 5% | [13]; [17] -5% | [13]; [18] 18% | [13]; at 50.0 µM 13.6% | [14]; at 1.2 µM 0% | [14]; at 3.7 µM -1% | [14]; at 11.0 µM 0% | [14]; at 33.0 µM -5% | [14]; at 100.0 µM 3% | [15]; [17] -25% | [15]; [18] -19% | [15]; at 50.0 µM 5.55% | [16]; at 1.2 µM -4% | [16]; at 3.7 µM 0% | [16]; [17] 25% | [16]; at 11.0 µM 10% | [16]; at 33.0 µM 10% | [16]; [18] 43% | [16]; at 50.0 µM -2.7% | [16]; at 100.0 µM 14% | [1]; at 1.2 µM -2% | [1]; at 3.7 µM -3% | [1]; at 11.0 µM -3% | [1]; at 33.0 µM -5% | [1]; at 100.0 µM 0% | [2]; at 1.2 µM 2% | [2]; at 3.7 µM 13% | [2]; at 11.0 µM 2% | [2]; at 33.0 µM -2% | [2]; at 100.0 µM 15% | [3]; at 1.2 µM -2% | [3]; at 3.7 µM -3% | [3]; at 11.0 µM -2% | [3]; at 33.0 µM -3% | [3]; at 100.0 µM -9% | [4]; [17] -8% | [4]; [18] 1% | [4]; at 50.0 µM -4.1% | [5]; at 1.2 µM 3% | [5]; at 3.7 µM 2% | [5]; at 11.0 µM -1% | [5]; at 33.0 µM -6% | [5]; at 100.0 µM -15%
active: [10]; at 50.0 µM 73.5%

COC(=O)CCNc1c2ccccc2nc2cccc([N+](=O)[O-])c12
active: [6]; at 1.2 µM 97% | [6]; at 3.7 µM 97% | [6]; at 11.0 µM 97% | [6]; at 33.0 µM 98% | [6]; at 100.0 µM 98% | [7]; at 1.2 µM 79% | [7]; at 3.7 µM 87% | [7]; at 11.0 µM 96% | [7]; at 33.0 µM 97% | [7]; at 100.0 µM 97% | [8]; at 11.0 µM 80% | [8]; at 33.0 µM 93% | [8]; at 100.0 µM 97% | [9]; at 3.7 µM 74% | [9]; at 11.0 µM 87% | [9]; at 33.0 µM 97% | [9]; at 100.0 µM 97% | [10]; at 1.2 µM 95% | [10]; at 3.7 µM 95% | [10]; [17] 95% | [10]; at 11.0 µM 96% | [10]; at 33.0 µM 97% | [10]; [18] 98% | [10]; at 50.0 µM 86% | [10]; at 100.0 µM 97% | [11]; at 1.2 µM 97% | [11]; at 3.7 µM 97% | [11]; [17] 90% | [11]; at 11.0 µM 98% | [11]; at 33.0 µM 98% | [11]; [18] 99% | [11]; at 50.0 µM 91.3% | [11]; at 100.0 µM 98% | [12]; at 1.2 µM 99% | [12]; at 3.7 µM 99% | [12]; at 11.0 µM 99% | [12]; at 33.0 µM 99% | [12]; at 100.0 µM 99% | [13]; [17] 94% | [13]; [18] 98% | [13]; at 50.0 µM 81.2% | [14]; at 11.0 µM 89% | [14]; at 33.0 µM 96% | [14]; at 100.0 µM 98% | [15]; [17] 99% | [15]; [18] 99% | [15]; at 50.0 µM 89.4% | [16]; at 33.0 µM 96% | [16]; [18] 99% | [16]; at 50.0 µM 84% | [16]; at 100.0 µM 99% | [1]; at 11.0 µM 85% | [1]; at 33.0 µM 97% | [1]; at 100.0 µM 99% | [2]; at 1.2 µM 84% | [2]; at 3.7 µM 91% | [2]; at 11.0 µM 95% | [2]; at 33.0 µM 96% | [2]; at 100.0 µM 97% | [3]; at 1.2 µM 97% | [3]; at 3.7 µM 96% | [3]; at 11.0 µM 98% | [3]; at 33.0 µM 98% | [3]; at 100.0 µM 98% | [4]; [17] 96% | [4]; [18] 99% | [4]; at 50.0 µM 81.1% | [5]; at 1.2 µM 97% | [5]; at 3.7 µM 97% | [5]; at 11.0 µM 95% | [5]; at 33.0 µM 97% | [5]; at 100.0 µM 97%
inactive: [8]; at 1.2 µM 18% | [8]; at 3.7 µM 49% | [9]; at 1.2 µM 61% | [14]; at 1.2 µM 7% | [14]; at 3.7 µM 50% | [16]; at 1.2 µM -13% | [16]; at 3.7 µM 11% | [16]; [17] 10% | [16]; at 11.0 µM 66% | [1]; at 1.2 µM 5% | [1]; at 3.7 µM 27%
